Screening results deposited in PubChem BioAssay by The Scripps Research Institute Molecular Screening Center.
CHRM1 PAM: human M1 muscarinic receptor positive allosteric modulators, primary screen, CHO-K1 cells, Fluo-8 calcium fluorescence, 1536-well; Muscarinic acetylcholine receptor M1 (Homo sapiens), P11229; CHO-K1 hM1, ACh EC20; 0% = ACh EC20, 100% = maximal ACh; activation, % at 3 µM; hit rate 0.088% among 360,000; AID 588819, 2011; in the data active = activation above about 19%, passing the limit was not always enough
Target sequence (P11229 whole entry, looked up): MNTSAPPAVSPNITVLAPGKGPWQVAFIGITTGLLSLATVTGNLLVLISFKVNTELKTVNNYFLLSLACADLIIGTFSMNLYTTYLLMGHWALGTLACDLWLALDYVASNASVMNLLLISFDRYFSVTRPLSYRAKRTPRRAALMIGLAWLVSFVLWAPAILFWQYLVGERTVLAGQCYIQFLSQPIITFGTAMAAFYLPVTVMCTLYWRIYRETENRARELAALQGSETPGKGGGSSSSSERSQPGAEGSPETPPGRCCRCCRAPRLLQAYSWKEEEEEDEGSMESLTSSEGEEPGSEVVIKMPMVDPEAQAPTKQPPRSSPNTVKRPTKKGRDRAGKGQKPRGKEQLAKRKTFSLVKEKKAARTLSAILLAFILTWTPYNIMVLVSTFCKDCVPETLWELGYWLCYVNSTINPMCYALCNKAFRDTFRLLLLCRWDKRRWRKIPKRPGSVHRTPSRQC
CHO-K1 Ca antag: M1 antagonist counterscreen hit in parental CHO-K1 cells. ATP-induced calcium, Fluo-8 fluorescence. inhibition, % at 3 µM. hit rate 0.6% among 360,000. AID 602250;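 active = inhibition above a per-plate cutoff, the plate's mean sample inhibition plus 3 SD, cut at about 24% in these data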;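 also: 0% = DMSO plus EC80 ATP and 100% = DMSO alone without ATP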
M1 ag parental: counter-screen for M1 agonists: effect in parental CHO-K1 cells. Fluo-8 calcium fluorescence; scaled to maximal ATP response, vehicle zero. activation, % at 3 µM. hit rate 0.48% among 360,000. AID 602248, 2012; in the data active = activation above about 15%;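 also: untransfected CHO-K1 host cells lacking M1 receptor as counterscreen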
CHRM1 antagonist: human M1 muscarinic receptor antagonists, primary screen, CHO-K1 cells, Fluo-8 calcium fluorescence, 1536-well. Muscarinic acetylcholine receptor M1 (Homo sapiens), P11229. CHO-K1 hM1, ACh EC80 antagonist. inhibition, % at 3 µM. hit rate 1.3% among 360,000. AID 588852, 2011;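 active = percent inhibition above its own plate's cutoff, namely the mean of that plate's compound wells plus 3 SD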;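 also: peak over basal fluorescence ratio during 140 s after agonist addition; 0% = ACh EC80 plus DMSO and 100% = DMSO alone without agonist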
CHO-K1 Ca PAM: nonselective calcium activators in parental CHO-K1 cells, primary screen, counter-screen for M1 PAM project, cell-based, Fluo-8 calcium fluorescence, full deck, 1536-well; activation, % at 3 µM; ATP EC20; 0% at ATP EC20, 100% at ATP max; hit rate 0.02% among 360,000;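 active = activation above the run cutoff, the mean activation of all test compounds plus 3 SD, cut at about 40% in these data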;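 also: peak over basal fluorescence ratio in a 140 s read after ATP addition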
M1 ag: human M1 muscarinic receptor agonists, primary screen, Fluo-8 calcium fluorescence, CHO-K1 cells, HTS. CHO-K1 hM1, agonist mode; 0% DMSO, 100% acetylcholine EC100. hit rate 0.33% among 360,000. Muscarinic acetylcholine receptor M1 (Homo sapiens), P11229. activation, % at 3 µM;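 active = activation above the run's mean compound activation plus 3 SD, cut at about 16% in these data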;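 also: peak over basal fluorescence ratio within a 140 s kinetic read after compound addition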
Starred values were filed as active, the others as inactive; . = not tested or not shown. Only some compounds are listed: those with a hit (about 2.3% of all), similar ones and a draw of the others.

SMILES	CHRM1 PAM	CHO-K1 Ca antag	M1 ag parental	CHRM1 antagonist	CHO-K1 Ca PAM	M1 ag
Cc1cnc(C)c(Nc2nc(C(N)Cc3ccc(C(F)(F)F)cc3)cs2)n1 (stereo not drawn)	8	-9	6	-8	19	2
O=C(Nc1ccc(N2CCCC2)cc1)c1cc(Br)ccc1Cl	-28	2	0	53*	-10	-8
O=C(CN1CCN(C(c2ccccc2)c2ccccc2)CC1)N1CCN(c2ccccc2)CC1	-24	1	0	81*	2	-10
CCCCCCCCCC[N+](C)(C)CC/C=C1/c2ccccc2Sc2ccc(Cl)cc21	-33	-16	0	83*	0	-8
Cc1cc(C(=O)NC2CCCc3c2cnn3-c2ccc(C(C)(C)C)cc2)nn1C (stereo not drawn)	-7	25*	12	33*	-10	2
Clc1ccc(C2=C3CCCCn4c(-c5ccccc5)c[n+](c43)C2)cc1	-3	-7	0	-5	12	-4
CC[C@@H](C)[C@@H]1CN([C@@H](C)CN2CCC[C@H]2CN2C(N)=NC[C@@H]2Cc2ccccc2)C(=N)N1CCCC1CCCC1	-31	-7	0	76*	-14	-10
CCN(CC)c1ccc2c(c1)OC(N)=C(C#N)C2c1cccnc1 (stereo not drawn)	-11	-10	17*	-4	19	22*
CC1(C(=O)NS(=O)(=O)c2cccc(Cl)c2)CCN1C(=O)Cc1cc(F)ccc1F (stereo not drawn)	-2	-15	0	3	7	-3
COc1ccc(Cl)cc1Cn1c(C)c(C(=O)NCc2ccc(C#N)cc2)sc1=O	-32	-5	4	44*	8	-3
CC(=O)c1cccc(OCc2cc(C(=O)N3C[C@@H](C)O[C@@H](C)C3)no2)c1	-2	59*	1	-1	9	-1
Cc1ccccc1-c1nnc(SCC(=O)NCC2CCCO2)o1 (stereo not drawn)	8	-14	0	-13	20	-1
C[C@H]1CN([C@@H](C)CO)C(=O)Cc2cc(NS(=O)(=O)c3cn(C)cn3)ccc2O[C@@H]1CN(C)C(=O)Nc1ccc(F)cc1	4	-10	0	-9	17	-5
Cc1c(C(=O)OCC(=O)N(C)c2ccccc2)oc2ccccc12	-22	-9	3	33*	5	-5
Cc1ccccc1NC(=O)c1ccc(F)c(S(=O)(=O)N2CCCCC2)c1	6	2	19*	-7	0	-1
CCN(CC)CC(C)(C)COC(=O)c1oc2ccccc2c1C	-22	-11	0	32*	-6	-7
O=C(CCc1nc(-c2ccc(F)cc2)no1)Nc1cccc(C(=O)NC2CC2)c1	-6	-12	9	9	3	2
O=C(c1cccc(Cl)c1)C1CCCN(Cc2ccc(N3CCNC3=O)cc2)C1 (stereo not drawn)	-21	-13	2	46*	14	-6
CC(C)[C@H](NC(=O)c1ccccc1)C(=O)OCC(=O)c1c(N)n(C)c(=O)n(C)c1=O	-12	0	1	29*	-16	-2
COc1ccc(CN2CCC(C(=O)c3cccc(Cl)c3)CC2)cc1	4	-8	1	-9	9	-8
Cn1c(-c2ccccc2)cnc1NCc1cc2c(cc1[N+](=O)[O-])OCO2	-3	-15	4	-1	20	-7
COc1cc(CN2CCN(C(c3ccccc3)c3ccccc3)CC2)cc(OC)c1OC	-30	8	2	96*	-3	-9
CC(CCc1ccc(O)cc1)N(C)CCc1ccccc1 (stereo not drawn)	-30	-28	1	56*	1	-14
COc1ccc(CNc2ncc(-c3ccc(F)cc3)n2C)c2ccccc12	0	-19	4	-10	24	-3
COc1ccc(-c2cc(C)no2)cc1S(=O)(=O)NCC1CCN(Cc2cc(C)ccc2C)CC1	-25	-17	3	51*	6	-5
SMILES	CHRM1 PAM	CHO-K1 Ca antag	M1 ag parental	CHRM1 antagonist	CHO-K1 Ca PAM	M1 ag
Cc1cc(CNCCN(C)C)c(C)n1-c1cc(S(=O)(=O)N2CCOCC2)ccc1N1CCCC1	-8	-6	0	11	13	-8
O=C(COC(=O)C1=COCCO1)Nc1ccc([N+](=O)[O-])cc1C(F)(F)F	1	-16	-1	-5	10	-1
CCOC(=O)NC1=NCC(C)(C)S1	1	-17	0	-7	18	-2
CCC1(c2ccccc2)SCC(c2ccccc2)=NC1=O (stereo not drawn)	-26	-18	1	28	19	-4
Cc1cc(NC(=O)c2ccc(Cl)cc2)n(CCC#N)n1	5	7	16*	-2	8	0
Cc1ccccc1NC(=O)Nc1ccc(C(F)(F)F)cc1	-20	24*	11	14	-9	-5
Cc1ccc(NC(=O)CSC2=NN3CCCC(=O)N=C3S2)cc1Cl	-7	2	16*	7	12	-3
OCCn1nc(-c2ccccc2)cc1-c1ccccc1	7	-9	1	-9	10	-5
COc1cc(NS(=O)(=O)c2ccc(NC(=S)NC(=O)c3ccco3)cc2)ncn1	-2	19	18*	4	4	-6
Cc1ccccc1C(=O)NCC(=O)OC(C)C(=O)NC(C)CCc1ccccc1 (stereo not drawn)	9	1	0	-8	22	-2
CC(C)Cc1ccc(CN2CCCC(NC(=O)c3ccnn3C)C2)cc1 (stereo not drawn)	-10	2	9	-5	-7	0
CC1(C(=O)NS(=O)(=O)C2CC2)CCCN(C(=O)c2ccco2)C1 (stereo not drawn)	9	-1	0	-9	-2	0
COc1cc2c(cc1NC(=S)Nc1ccccc1C)oc1ccccc12	25*	-9	0	-15	17	-5
CN(C)S(=O)(=O)c1ccc(NC(=O)COc2cccc3c2OC(C)(C)C3)cc1	2	-5	3	-2	4	-4
COc1ccccc1C1CCN(Cc2ccc(C)cc2)CC1	3	-4	18*	-9	18	-5
O=S1(=O)N[C@@H](Cc2ccccc2)COc2cc(N3CCSCC3)ccc21	.	-19	4	.	22	.
Cc1cc(CNC[C@H]2O[C@@H](n3cnc4c(N)ncnc43)[C@H](O)[C@@H]2O)no1	10	-4	1	-18	16	-2
Cc1cc(CN(C)C(=O)c2cc(COc3ccc4ncccc4c3)on2)on1	-9	9	13	19	3	3
CCCCn1c(N)c(N(CC(C)C)C(=O)c2cc(-c3ccncc3)nc3ccccc23)c(=O)[nH]c1=O	6	-9	1	-3	-5	-2
